Dicer inh: inhibitors of Dicer pre-microRNA processing, primary screen, biochemical, cat-ELCCA, chemiluminescence. 6% of 47,000 active. cat-ELCCA pre-miR-21 Dicer processing; stronger effect = higher value. AID 1347074, 2019. Endoribonuclease Dicer (Homo sapiens), Q9UPY3. z-score at 25 µM; in the data active means z-score above about 3, passing the limit was not always enough;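 further: higher signal means more uncleaved substrate so more Dicer inhibition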
Target sequence (Q9UPY3 whole entry, looked up): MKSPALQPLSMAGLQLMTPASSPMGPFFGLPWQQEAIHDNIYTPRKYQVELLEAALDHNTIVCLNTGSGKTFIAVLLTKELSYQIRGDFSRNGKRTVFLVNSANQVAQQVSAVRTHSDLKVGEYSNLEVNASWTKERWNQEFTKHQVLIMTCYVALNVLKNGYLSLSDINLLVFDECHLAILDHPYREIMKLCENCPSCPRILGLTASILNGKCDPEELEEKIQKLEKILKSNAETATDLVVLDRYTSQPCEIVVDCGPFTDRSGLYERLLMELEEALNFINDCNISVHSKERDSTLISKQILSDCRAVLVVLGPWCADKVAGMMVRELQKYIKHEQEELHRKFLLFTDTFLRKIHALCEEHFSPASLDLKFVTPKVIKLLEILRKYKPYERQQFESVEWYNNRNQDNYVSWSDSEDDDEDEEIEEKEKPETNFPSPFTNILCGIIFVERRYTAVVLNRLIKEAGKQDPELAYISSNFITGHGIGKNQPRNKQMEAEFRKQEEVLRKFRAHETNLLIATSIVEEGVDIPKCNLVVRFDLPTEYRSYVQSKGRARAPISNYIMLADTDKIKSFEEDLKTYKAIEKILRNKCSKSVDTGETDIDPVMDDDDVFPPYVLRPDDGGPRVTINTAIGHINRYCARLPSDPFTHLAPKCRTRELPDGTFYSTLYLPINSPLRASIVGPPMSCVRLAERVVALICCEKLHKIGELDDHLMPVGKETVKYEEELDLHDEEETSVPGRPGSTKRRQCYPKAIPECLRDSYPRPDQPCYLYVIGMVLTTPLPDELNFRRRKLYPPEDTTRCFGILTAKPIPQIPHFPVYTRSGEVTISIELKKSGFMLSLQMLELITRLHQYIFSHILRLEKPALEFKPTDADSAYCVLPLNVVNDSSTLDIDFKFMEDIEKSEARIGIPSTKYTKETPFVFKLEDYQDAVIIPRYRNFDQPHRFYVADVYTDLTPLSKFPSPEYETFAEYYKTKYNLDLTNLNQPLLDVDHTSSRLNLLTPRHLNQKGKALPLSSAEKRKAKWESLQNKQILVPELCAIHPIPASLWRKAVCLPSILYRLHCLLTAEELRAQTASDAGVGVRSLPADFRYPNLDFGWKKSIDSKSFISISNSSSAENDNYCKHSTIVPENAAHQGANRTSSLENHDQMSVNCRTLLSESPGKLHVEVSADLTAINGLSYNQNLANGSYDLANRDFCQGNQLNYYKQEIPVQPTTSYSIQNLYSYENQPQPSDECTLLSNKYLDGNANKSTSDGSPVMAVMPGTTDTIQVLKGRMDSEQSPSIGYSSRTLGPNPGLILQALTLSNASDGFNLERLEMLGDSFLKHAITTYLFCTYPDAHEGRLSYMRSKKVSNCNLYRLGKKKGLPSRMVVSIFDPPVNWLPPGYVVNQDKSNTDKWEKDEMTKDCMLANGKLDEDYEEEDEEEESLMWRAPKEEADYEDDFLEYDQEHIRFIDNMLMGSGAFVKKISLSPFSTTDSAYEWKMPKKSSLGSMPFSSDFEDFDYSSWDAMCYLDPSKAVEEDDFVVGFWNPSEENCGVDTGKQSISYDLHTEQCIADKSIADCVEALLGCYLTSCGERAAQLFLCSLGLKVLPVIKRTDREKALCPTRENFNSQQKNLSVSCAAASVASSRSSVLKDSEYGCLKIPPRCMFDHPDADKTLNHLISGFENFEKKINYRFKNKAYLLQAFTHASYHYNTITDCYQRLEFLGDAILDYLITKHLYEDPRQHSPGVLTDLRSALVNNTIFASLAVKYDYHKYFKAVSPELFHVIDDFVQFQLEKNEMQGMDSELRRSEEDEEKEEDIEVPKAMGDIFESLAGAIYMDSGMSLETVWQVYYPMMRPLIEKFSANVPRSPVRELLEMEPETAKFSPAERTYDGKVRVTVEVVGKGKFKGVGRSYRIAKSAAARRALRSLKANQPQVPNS
Hits are given with their value; n = inactive. Only a selection was taken, and hits are over-represented in it overall.

SMILES	Dicer inh
Cc1ccc(Nc2nc(-c3c(C)nc4ccccn34)cs2)cc1	n
CS(=O)(=O)c1ccc2nc(NC(=O)Oc3ccccc3)sc2c1	n
COc1ccc(-c2nc3ccccc3o2)cc1N	4.34
O=C(c1ccc(Cl)cc1)c1c(O)cc(-c2ccc(Cl)cc2)oc1=O	n
Cn1c(=O)c2c(nc(Sc3ccccc3)n2Cc2ccc(Cl)cc2Cl)n(C)c1=O	n
Cc1cc(NC(=O)/C(C#N)=C/c2cc(Br)cs2)no1	n
CCOC(=O)c1c(C)oc2ccc(NS(=O)(=O)c3cccs3)cc12	n
CCOC(=O)c1nnn(-c2nonc2N)c1-c1cccs1	n
CCCCSc1nnc2c(n1)OC(C)=Nc1ccccc1-2	3.24
O=C(Nc1ccncc1[N+](=O)[O-])c1cccs1	3.54
CCOc1ccc(-c2c[n+]3c(n2Cc2ccccc2)SCCC3)cc1	n
Cn1c(=O)c2c(nc(N3CCCCC3)n2Cc2ccccc2F)n(C)c1=O	n
CCN(CC)C(=O)/C(C#N)=C/c1cc(O)c(O)c([N+](=O)[O-])c1	3.81
CC(C)(C)/C(O)=C/c1nc2cc([N+](=O)[O-])ccc2[nH]c1=O	n
O=C(CSC(=S)NNc1ccccc1)c1cccc([N+](=O)[O-])c1	n
O=C1c2cc([N+](=O)[O-])ccc2-c2ccc([N+](=O)[O-])cc21	7.71
N#C/C(=C\c1cc(C#Cc2ccccc2)cs1)C(=O)c1ccccc1	n
O=S(=O)(Nc1ccc(O)c(-c2c(O)ccc3ccccc23)c1)c1ccc(Cl)cc1	8.5
CCOC(=O)c1nnn2c1nc(N1CCN(C)CC1)c1ccccc12	n
COc1cc(C2Nc3ccc(C(=O)c4ccccc4)cc3NC3=C2C(=O)CCC3)ccc1OC(C)=O (configuration not stated)	n
O=C(CSc1nn2cnnc2s1)N1CCc2ccccc21	3.15
O=C(CSc1n[nH]c(=O)n1Cc1ccco1)c1cc(-c2ccccc2)no1	n
O=C(NCc1ccco1)C1CC(c2ccc(Cl)cc2)=NO1 (configuration not stated)	n
COc1ccc(N2C(=O)C3ON(c4ccccc4)C(c4cc(Br)ccc4O)C3C2=O)cc1 (configuration not stated)	n
CN(C)C=Nc1ccccc1Sc1nc2c(Cl)cc(Cl)cc2s1	n
SMILES	Dicer inh
COc1ccc(OCc2nnc(NC(=O)Nc3ccc(F)cc3)s2)cc1	n
COc1ccc(CCN2C(=O)C(C)SC2c2cccnc2)cc1 (configuration not stated)	4.16
CCOC(=O)CNC(=O)Cn1cnc2c1c(=O)n(C)c(=O)n2C	n
Cc1cc(=O)oc2c1c(C(F)(F)F)nn2C	n
CN1c2ccccc2C(C)(C)C12C=Cc1cc(O)ccc1O2 (configuration not stated)	15
Cc1ccc(O)c(C2=NN3C(C2)c2cc(Br)ccc2OC3c2ccncc2)c1 (configuration not stated)	n
CC1(C)CC(=O)C2=C(C1)OC1CCCCC21 (configuration not stated)	3.4
O=C(NC(=O)c1ccc(F)c(Cl)c1)NN(Cc1c(F)cccc1Cl)c1ccccc1	n
Cc1ccc(N2C(=O)SC(Nc3ccc(S(N)(=O)=O)cc3)C2=O)cc1C (configuration not stated)	n
Cc1cc2nc(-c3cccc(N)c3)oc2cc1C	n
Cn1cc(Br)c(NC(=O)CSc2cc(C(F)(F)F)cc(C(F)(F)F)c2)n1	n
CCOC(=O)c1c(C)csc1NC(=O)Nc1ccc(Cl)cc1	n
Cc1nc2ccccc2n1CCN1CCOCC1	n
CC1(C(=O)c2ccccc2)C2c3cc(Br)ccc3OC(=O)C21C(=O)NCc1ccccc1 (configuration not stated)	3.4
Cc1nnsc1-c1nc(-c2ccc(Cl)s2)cs1	n
CC(C)(O)C#Cc1ccc(/C=N/Nc2ccc(I)cc2)cc1	n
Cc1ccc(OCC(O)Cn2c[n+](C)c3cc(C)c(C)cc32)cc1 (configuration not stated)	n
O=c1nc(SCc2ccccc2Cl)nc(-c2ccc(Cl)cc2)[nH]1	n
N#Cc1cccc(S(=O)(=O)N2CCN(c3cc(C(F)(F)F)nc4ccccc34)CC2)c1	n
COc1ccc(CN2CCN(Cc3ccc4c(c3)OCO4)CC2)c(OC)c1	n
CN(C)c1ccc(N2C(=O)CC(Sc3ncccc3C(=O)O)C2=O)cc1 (configuration not stated)	n
COc1cccc(C2c3c(oc4ccccc4c3=O)C(=O)N2c2ccccn2)c1 (configuration not stated)	n
Cc1ccc(-c2cc3nc(C)c(-c4ccccc4)c(N)n3n2)cc1	n
COC(=O)c1cccc(Cn2cnc([N+](=O)[O-])n2)c1	n
FC(F)(F)c1ccncc1-c1nnnn1-c1ccccc1Cl	n

Screens as filed in PubChem.
